# Assay outcomes (PubChem BioAssay)
# LGR2 antag = Drosophila LGR2 receptor signaling inhibition; HEK293 LGR2, CRE-luciferase, bursicon-stimulated, 4 h; inhibition, % at 9.99 µM; 380,000 tested, 0.35% active;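 active = drop in luminescence signal, shown as inhibition above about 50% in the replicate tests, limit read from the data, passing the limit was not always enough; inconclusive = probably only some replicates passing the limit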;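 also: agonist challenge used bursicon conditioned medium at about half maximal strength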
# CF NFkB block = blocks PAF-induced NF-kB reporter in cystic fibrosis cells; AID 588850; KKLEB NF-kB-GFP reporter, GFP fluorescence overnight; 360,000 tested, 0.86% active; inhibition, % at 5 µM;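 active = at least 50% inhibition at 5 µM, scaled per plate between neutral and stimulator controls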;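 also: PAF is a Pseudomonas aeruginosa culture filtrate used as stimulus; plate controls were PAF-stimulated DMSO wells for no effect and unstimulated DMSO wells for full effect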
# TWEAK Fn14 block = inhibitors of TWEAK-Fn14 interaction signaling. TWEAK-stimulated Fn14 reporter cells, luciferase luminescence, 8 h. inhibition, % at 10 µM. 360,000 tested, 2% active; in the data active = inhibition above about 50%
# HIF-2a inh = blocks HIF-2a reporter activity | 786-0 RCC cells HIF-2a reporter, luciferase luminescence, overnight | inhibition, % at 18.8 µM | 360,000 tested, 0.72% active | AID 624352;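 active = inhibition of the luminescence signal of 40% or more relative to plate controls, in a single-dose primary screen at 18.75 µM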
# KKLEB tox = counter-screen for CF NF-kB inhibitors: cytotoxicity; KKLEB CF airway cells viability, ATPlite luminescence, overnight; stronger effect = lower value; cells stimulated with P. aeruginosa culture filtrate; activity change (cytotoxicity), % at 5 µM; 360,000 tested, 0.36% active; AID 602141;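 active = corrected activity change at or below -50% at 5 µM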
# iPSC survival up = increases survival of single human iPS cells. hiPSC single-cell survival, ATPlite luminescence; 100% = ROCK inhibitor wells, 0% = DMSO. survival enhancement, % at 20 µM. 360,000 tested, 0.044% active. AID 602274; in the data active = survival enhancement above about 18%;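 also: cells exposed to compounds for 16 hours before the ATP read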
# Mdm2 MdmX conf = confirmation of inhibitors of human Mdm2/MdmX interaction, set 2; shares compounds with HIF-2a inh; SaOS-2 split-luciferase Mdm2/MdmX complementation, luminescence; inhibition, % at 8 µM; 740 tested, 99% active; AID 504601;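 active = mean inhibition of the luminescence signal across two replicates at or above 26 percent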
# Target sequence (O15151 whole entry, looked up): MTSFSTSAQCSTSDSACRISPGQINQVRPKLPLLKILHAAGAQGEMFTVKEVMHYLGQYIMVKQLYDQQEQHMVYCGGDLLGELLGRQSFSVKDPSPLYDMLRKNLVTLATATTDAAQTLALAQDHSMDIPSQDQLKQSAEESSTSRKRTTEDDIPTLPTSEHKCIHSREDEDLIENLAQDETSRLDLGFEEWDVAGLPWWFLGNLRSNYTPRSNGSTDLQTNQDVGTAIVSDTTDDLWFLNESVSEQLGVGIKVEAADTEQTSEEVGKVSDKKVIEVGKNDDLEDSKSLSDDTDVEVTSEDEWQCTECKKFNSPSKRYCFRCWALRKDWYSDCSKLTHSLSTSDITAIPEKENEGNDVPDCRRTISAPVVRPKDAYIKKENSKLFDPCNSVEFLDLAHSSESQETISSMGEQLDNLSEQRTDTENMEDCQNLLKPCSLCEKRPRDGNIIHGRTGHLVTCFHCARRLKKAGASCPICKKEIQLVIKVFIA
# Target sequence (Q00987 whole entry, looked up): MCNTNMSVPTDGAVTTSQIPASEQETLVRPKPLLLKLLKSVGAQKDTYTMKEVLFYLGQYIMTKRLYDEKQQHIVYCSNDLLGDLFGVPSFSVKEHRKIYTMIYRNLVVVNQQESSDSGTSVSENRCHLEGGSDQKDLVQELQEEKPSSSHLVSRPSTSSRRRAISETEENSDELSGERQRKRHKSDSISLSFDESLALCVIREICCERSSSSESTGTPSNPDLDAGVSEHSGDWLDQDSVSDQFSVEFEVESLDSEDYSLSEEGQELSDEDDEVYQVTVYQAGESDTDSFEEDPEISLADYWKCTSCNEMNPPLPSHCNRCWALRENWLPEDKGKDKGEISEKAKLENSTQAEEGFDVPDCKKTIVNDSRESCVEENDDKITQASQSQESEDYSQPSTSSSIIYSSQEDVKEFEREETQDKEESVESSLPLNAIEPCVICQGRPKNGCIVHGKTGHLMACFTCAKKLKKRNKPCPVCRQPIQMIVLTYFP
# HIF-2a inh conf = confirmation of HIF-2a inhibitors; 1,800 tested, 56% active; inhibition, % at 18.8 µM; 786-0 RCC cells, HIF-2a luciferase reporter luminescence, overnight; shares compounds with HIF-2a inh;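 active = mean inhibition across four replicates of at least 40 percent at the single tested concentration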
# HIF-1a cs = inhibits HIF-1a reporter, a counter-screen for HIF-2a inhibitors. inhibition, % at 18.8 µM. shares compounds with HIF-2a inh. MiaPaCa-2 HIF-1a luciferase reporter, desferoxamine, overnight. 1,800 tested, 72% active. AID 651589;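 active = mean inhibition of the reporter signal across four replicates at the single tested dose of 50% or more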
# Starred values were filed as active, the others as inactive; ? = inconclusive; . = no result given. Sampled rows, rich in hits. Any-hit rate of the full collection: about 2.3%.
SMILES,LGR2 antag,CF NFkB block,TWEAK Fn14 block,HIF-2a inh,KKLEB tox,iPSC survival up,HIF-2a inh conf,HIF-1a cs,others
CCC(=O)OCC(=O)N=c1sccn1Cc1ccccc1Cl,-3,18,-2,17,-20,0,.,.,
CS(=O)(=O)Nc1ccc2c(c1)[C@@H]1C[C@@H](CC(=O)N3CCOCC3)O[C@@H](CO)[C@@H]1O2,-17,.,.,.,.,.,.,.,
O=C(Nc1cccc(F)c1)N[C@H]1CC[C@H](CCn2cc(Cc3ccccc3)nn2)O[C@@H]1CO,28,.,.,.,.,.,.,.,
CCOc1ccc(-c2cc(CCCC(=O)Nc3cc(OC)ccc3OC)no2)cc1,.,-11,50,57*,21,-1,79*,52*,
CCc1nc2ccc(C(=O)Nc3cc(-c4ccccc4)ccc3OC)cn2c1N(CCN(C)C)CC1CC1,10,-4,-4,82*,-20,-4,9,101*,
O=C(Nc1cccc(NC(=O)c2ccccc2Cl)c1)c1ccc([N+](=O)[O-])o1,12,78*,35,61*,-9,-1,37,104*,
CN(C(=O)CSc1cc(C(=O)c2nccn2C)c2ccccc2n1)c1ccccc1,31,23,-2,50*,-6,0,29,52*,
O=C(CNC(=O)c1ccc(S(=O)(=O)N2CCCC2)cc1)N/N=C/c1ccccc1Cl,8,5,-14,17,-3,0,.,.,
Cc1nn(CC(=O)NCc2ccccc2)c(C)c1[N+](=O)[O-],.,2,4,17,2,0,.,.,
O=[N+]([O-])c1c(Nc2cccc(O)c2)cc(Cl)c2nonc12,8,91*,64*,90*,-92*,0,95*,105*,Mdm2 MdmX conf=104*
CCCNC(=O)[C@@H]1[C@@H](CO)[C@@H]2Cn3c(ccc(/C=C/c4ccccc4)c3=O)[C@@H]2N1CC,9,.,.,.,.,.,.,.,
COc1ccc(-n2nc3c(N4CCC(C(=O)NCCc5ccccc5C)CC4)nnc(C)c3c2C)cc1,.,-3,-15,0,0,0,.,.,
C[C@@H]1CN([C@H](C)CO)C(=O)Cc2cc(NS(=O)(=O)c3ccc(Cl)cc3)ccc2O[C@@H]1CN(C)C(=O)Nc1ccc2c(c1)OCO2,-4,.,.,.,.,.,.,.,
COC(=O)c1ccc(COc2ccccc2/C=C(\C#N)C(=O)Nc2c(C)cccc2C)cc1,27,42,61*,46*,-41,-1,45*,82*,
O=C(CN1CCCc2ccccc21)N/N=C/c1c(O)ccc2ccccc12,.,5,40,-30,-3,-2,.,.,Mdm2 MdmX conf=97*
Nc1ccc(O)c2c(=O)cc(-c3ccccc3Cl)oc12,-9,11,28,-262,-11,2,.,.,
COc1cc2c3nnc(-c4ccc(F)cc4)c-3cn(Cc3ccc(F)cc3)c2cc1OC,-22,-201,-229,0,-21,-5,.,.,
C[C@@H]1CN([C@H](C)CO)S(=O)(=O)c2ccc(/C=C/c3ccccc3)cc2O[C@H]1CN(C)Cc1cncnc1,24,.,.,.,.,.,.,.,
O=C(CN(Cc1ccccc1)C(=O)CCl)c1cccc(Br)c1,25,61*,66*,31,-67*,0,.,.,Mdm2 MdmX conf=103*
CO[C@H]1CN(C)C(=O)c2ccc(NS(=O)(=O)c3cn(C)cn3)cc2OC[C@@H](C)N(CCC(F)(F)F)C[C@H]1C,-8,.,.,.,.,.,.,.,
CC(=O)Nc1ccc(OS(=O)(=O)c2c(C)cc(C)cc2C)cc1,25,8,21,50*,-8,0,55*,7,
O=C(O)Cc1ccc2sc(-c3ccccc3)nc2c1,4,7,-9,-45,-3,1,.,.,
COc1ccc(CN(C)C[C@H]2Oc3ccc(NS(=O)(=O)c4cccs4)cc3CC(=O)N([C@H](C)CO)C[C@@H]2C)cc1,-4,.,.,.,.,.,.,.,
O=C(CCl)N(c1ccc(Cl)cc1)c1c[nH]c2ccccc12,-39,84*,67*,95*,-89*,-5,96*,107*,Mdm2 MdmX conf=103*
O=C(NCC1CC1)[C@@H]1[C@@H](CO)[C@@H]2Cn3c(ccc(-c4cccc(F)c4)c3=O)[C@@H]2N1CC1CCOCC1,4,.,.,.,.,.,.,.,
SMILES,LGR2 antag,CF NFkB block,TWEAK Fn14 block,HIF-2a inh,KKLEB tox,iPSC survival up,HIF-2a inh conf,HIF-1a cs,others
O=C(C[C@@H]1CC[C@H]2[C@@H](COC[C@@H](O)CN2Cc2cccc(-c3ccncc3)c2)O1)N1CCOCC1,16,.,.,.,.,.,.,.,
CC(C)(C)C(=O)Nc1cc2nn(-c3ccccc3)nc2cc1Cl,.,3,108*,75*,-94*,-8,91*,95*,
CCOc1ccc(-n2cnc3scc(-c4ccc(OC)c(OC)c4)c3c2=O)cc1,-15,13,8,41*,0,0,15,26,
CC(C)NC(=O)N(O)C1N(C(C)C)C(=O)N(Cc2ccc3c(c2)OCO3)C1(C)C (configuration not stated),15,-3,-30,14,2,0,.,.,
COc1ccc(S(=O)(=O)N(C)C[C@@H]2Oc3ccc(NC(=O)NC4CCCCC4)cc3C(=O)N([C@@H](C)CO)C[C@H]2C)cc1,15,.,.,.,.,.,.,.,
O=C(Nc1ccccc1)Nc1nnc(CSCc2ccccc2Cl)s1,10,13,35,-1,2,-1,.,.,
O=C(NN=Cc1c(O)ccc2ccccc12)c1ccc2c(c1)OCO2,-16,4,-14,-65,-14,-6,.,.,Mdm2 MdmX conf=88*
Cc1c(CCC(=O)NCCC(=O)O)c(=O)oc2c(C)c3oc4c(c3cc12)CCCC4,-23,5,39,56*,4,0,65*,37,
CCC(=O)N1[C@H](CO)[C@@H](c2ccccc2)C12CN(CCC(F)(F)F)C2,9,.,.,.,.,.,.,.,
CCOC(=O)Cc1ccc(NC(=O)c2ccc(C(C)(C)C)cc2)cc1,.,8,25,90*,-10,-5,97*,77*,
CSc1ncc(Cl)c(C(=O)Nc2ccc(S(=O)(=O)Nc3nccc(C)n3)cc2)n1,-7,-7,6,21,5,1,.,.,
N#Cc1cccc(-c2ccc(C3[C@@H]4CN(C(=O)C5CCOCC5)C[C@H]3N4)cc2)c1 (some centres not stated),17,.,.,.,.,.,.,.,
Clc1ccccc1OCc1nc(-c2ccccn2)no1,.,1,33,-99,-5,1,.,.,
